The structures appear in SMILES notation. The campaign covered roughly 360,000 compounds. About 9,100 (2.5%) were called active. Inconclusive results (about 4%) are left out. The sample holds actives, similar compounds and a random draw of the others, so the mix is not that of the screen. Rule as the data show it: active = max response below about -50%; inconclusive = no clear call, values can overlap the other calls; inactive = above that.
% is scaled to controls: 0 for no effect and ±100 for the full control effect.

Sequence of D(3) dopamine receptor (Homo sapiens) (P35462 whole entry, looked up): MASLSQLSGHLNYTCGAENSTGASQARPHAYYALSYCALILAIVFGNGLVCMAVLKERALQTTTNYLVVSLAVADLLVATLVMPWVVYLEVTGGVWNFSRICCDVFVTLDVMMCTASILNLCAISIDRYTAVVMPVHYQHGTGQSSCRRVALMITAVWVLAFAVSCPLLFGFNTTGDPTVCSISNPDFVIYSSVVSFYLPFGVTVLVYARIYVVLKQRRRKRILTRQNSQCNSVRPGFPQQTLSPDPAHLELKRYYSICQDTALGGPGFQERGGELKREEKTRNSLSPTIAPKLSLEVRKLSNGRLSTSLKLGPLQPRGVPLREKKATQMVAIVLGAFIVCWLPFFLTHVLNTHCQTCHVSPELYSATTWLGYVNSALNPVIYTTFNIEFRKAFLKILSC

For the assay, the target named is D(3) dopamine receptor (Homo sapiens) (UniProt P35462). Kind of assay: qHTS of D3 Dopamine Receptor Antagonist: qHTS. As to conditions: D3R cells, DiscoveRx beta-arrestin luminescence, antagonist mode; stronger effect = lower value. From the text:
D3 DARs represent a very important target for the treatment of several neuropsychiatric disorders. Indeed, one of the most promising therapeutic applications for the D3 DAR is in the area of addiction and related disorders. […] These findings have been observed with a number of addictive substances including cocaine, amphetamine, nicotine, and alcohol. […] Antagonism of the D3 DAR may also be therapeutic in the treatment of schizophrenia or psychosis. […] Since the D3 DAR is expressed in areas of the CNS associated with the control of mood and emotion, it has been hypothesized that selective antagonism of the D3 DAR may be effective in treating psychosis without inducing the motor side effects typically seen with D2 DAR antagonists.
This part of the project aims to discover novel antagonist.
NIH Chemical Genomics Center [NCGC]
NIH Molecular Libraries Probe Centers Network [MLPCN]
Assay Submitter (PI): David Sibley, NINDS
Freshly passaged cells are plated in 1536 well white, solid bottom plates at a density of 1500 cells/well in 3microl of complete media. After an overnight incubation at 37 degrees C in 5% CO2, cells are loaded with 23nl of test compound from the compound library (as well as dopamine controls) using a 1536 pintool and incubated at 37 degrees C for 90 minutes. Two microliters of DiscoveRx reagent is then added to all cells, and they are incubated for an additional 30 - 60 minutes at room temperature. Following incubation, luminescence is measured on a ViewLux CCD-based luminometer reader using a 20 sec exposure time.
In general terms: Quantitative high-throughput screening tests each substance at several concentrations.
With `COc1ccccc1NC(=O)C1CCN(C(=O)c2ccc(C(C)(C)C)cc2)CC1`, the max response, negative = inhibition is -52% (active).
With `O=C(NCc1cccs1)c1ccc(Br)o1`, the max response, negative = inhibition is 11.4% (inactive).
As for `O=C1C(Sc2cccc(F)c2)=C[C@@]2(O)CC[C@@H](O)[C@]1(Sc1cccc(F)c1)[C@H]2O`, the max response, negative = inhibition was 4.49% (inactive).
The figure for `CCNC(=O)C1(C)CCCN1C(=O)c1ccc(N(C)C)cc1` (stereo not drawn) is 6.44% (inactive); for `COC(=O)c1cc(OC)ccc1-c1ccc(OC)cc1` it is -8.91% (inactive).
As for `c1cc(-c2ccc3[nH]ccc3c2)n2ccnc2c1`, the max response, negative = inhibition was 0% (inactive).
The figure for `CCC(C)CN1C(=O)CN(S(C)(=O)=O)CC1(C)C(=O)Nc1ccc2c(c1)OCCO2` (stereo not drawn) is 15.4% (inactive); for `COc1ccccc1/C=C/C=N/NC(=O)CN1CCN(Cc2ccccc2)CC1` it is -17.6% (inactive); for `CC(=O)Nc1ccc(OCC(O)CN2CCN(c3ccccc3Cl)CC2)cc1` (stereo not drawn) it is -66.4% (active).
On to `COc1ccc(CN2C(=O)C(CC(=O)NCCN3CCOCC3)CC(C(=O)N(C(C)C)C(C)C)=C2C)cc1` (stereo not drawn), for which the max response, negative = inhibition is 10.3% (inactive).
In the case of `COc1ccc(COC[C@H](CC(C)C)N2CCN(C(=O)c3cccc(C(F)(F)F)c3)CCC2=O)cc1` it was 0% (inactive).
The figure for `O=[N+]([O-])c1ccccc1/C=C/CN1CCCC(CO)C1` (stereo not drawn) is -76% (active); for `NC(=S)NN=Cc1ccc(OC(=O)COc2cc(Cl)c(Cl)cc2Cl)cn1` it is 0.559% (inactive).
The figure for `Cc1cccc(NC(=O)c2cc(S(=O)(=O)N3CCC4(CC3)OCCO4)ccc2F)c1` is -11.3% (inactive).
With `CN(C)CCOc1ccc(Cl)cc1C(C)(C)C`, the max response, negative = inhibition was -51.2% (active).
As for `CCN(CC)c1ncnc2c1ncn2[C@H]1CN(Cc2cccs2)C[C@@H](CO)O1`, the max response, negative = inhibition is -18.3% (inactive).
Take `Cc1nn(CCOc2ccccc2)c(=O)n1-c1ccccc1F`: the max response, negative = inhibition is -0.664% (inactive).
As for `COc1ccc(-c2[nH][nH]c(=O)c2NC(=O)c2ccc([N+](=O)[O-])cc2)cc1`, the max response, negative = inhibition is -25.3% (inactive).
On to `CNCC(O)CN1CCN(c2ccccc2OC)CC1` (stereo not drawn), for which the max response, negative = inhibition is 4.65% (inactive).
In the case of `CN[C@H]1C[C@H]2c3cc(Oc4ccccc4C)ccc3CCN2C(=O)[C@H]1[C@H](C)O` it was 23.3% (inactive).
The figure for `CC(O)C(NS(=O)(=O)c1ccc(Cl)cc1)C(=O)OCc1cc([N+](=O)[O-])cc2c1OCOC2` (stereo not drawn) is -82.9% (active).
Regarding `Cc1cccc(-c2cnc(C(O)c3ccc4ccccc4c3)[nH]2)c1` (stereo not drawn), the max response, negative = inhibition is -81.3% (active).
Regarding `COc1ccccc1CNC(=O)CCCN1C(=O)NC2(CCCC2)C1=O`, the max response, negative = inhibition is -13.5% (inactive).
The figure for `NC(=O)c1ccc(CN2CCC(Cc3ccccc3)CC2)cc1` is -23.1% (inactive); for `CN(C)/N=C/c1cc(Cl)cc([N+](=O)[O-])c1O` it is -79.8% (active).
In the case of `Cc1ccc(CN2CCN(/N=C/c3cccnc3)CC2)c(C)c1`, the max response, negative = inhibition is -15% (inactive).
For `CCc1ccc2c(c1)NC(=O)C2(C)Cc1ccc(OC(F)(F)F)cc1` (stereo not drawn), the max response, negative = inhibition was 16.6% (inactive).
In the case of `O=C(c1ccc(Cl)cc1)c1ccc(OCC(O)CN2CCCCC2)cc1` (stereo not drawn) it was -2.74% (inactive); in that of `CCOC(=O)c1c(C)[nH]c(C)c1C(=O)COC(=O)/C=C/c1cccc([N+](=O)[O-])c1`, 19.7% (inactive).
In the case of `Oc1ccc(N=Nc2nccs2)c(O)c1` it was -73.7% (active); in that of `CC(=NNC(N)=O)C1CC2CCC1CC2` (stereo not drawn), 16.7% (inactive).
In the case of `Cc1ccc(S(=O)(=O)N2CCN(C)CC2)cc1` it was 7.28% (inactive).
As to `CCCNC(=O)C1(C)CCCN(C(=O)c2oc3ccccc3c2C)C1` (stereo not drawn), the max response, negative = inhibition was -13.3% (inactive).
The figure for `Cc1ccn2cc(C(=O)NC3CCN(Cc4ccccc4)CC3)nc2c1` is -65.2% (active); for `C[C@@H]1CN([C@@H](C)CO)C(=O)c2cc(Br)cnc2O[C@H]1CN(C)Cc1ccc(-c2ccccc2)cc1` it is 24.5% (inactive).
As to `CC(=O)Nc1cccc(-c2ccnc3c2CC(C)(C(=O)NCc2ccccc2)O3)c1` (stereo not drawn), the max response, negative = inhibition is 0% (inactive).
The figure for `CC1CN(C(=O)CCC(=O)NCc2cccnc2)c2ccccc2O1` (stereo not drawn) is -17.6% (inactive); for `O=C(CN1C(=O)NC2(CCc3ccccc32)C1=O)NC1CCCCC1` (stereo not drawn) it is -24.4% (inactive); for `Cc1cc(=O)[nH]c(SCC(=O)Nc2ccc(Br)cc2)n1` it is -12.6% (inactive).
As for `O=[N+]([O-])c1ccc(N2CCN(CC(O)COc3ccccc3)CC2)cc1` (stereo not drawn), the max response, negative = inhibition is -27.1% (inactive).
For `O=C(NCCCN1CCOCC1)c1cc(-c2ccc(Cl)cc2)on1`, the max response, negative = inhibition was 4.36% (inactive).
The figure for `O=C(Nc1ccc(Cl)cc1)C1Cc2c(-c3ccc4c(c3)OCO4)ccnc2O1` (stereo not drawn) is -10.5% (inactive); for `Cc1cc(C)n(-c2ccc3nncn3n2)n1` it is 1.57% (inactive).
In the case of `Cn1c(CC(=O)NNC(=O)c2ccccc2F)nc2ccccc21` it was 5.88% (inactive); in that of `COCOCCn1cc(CN2CCS(=O)(=O)N(Cc3ccc(-c4ccccc4)cc3)C(CC(C)C)C2=O)nn1` (stereo not drawn), 13% (inactive).
Regarding `Cc1cccc(NC(=O)c2nc(S(=O)(=O)Cc3ccccc3)ncc2Cl)c1`, the max response, negative = inhibition was -1.08% (inactive).
In the case of `Cc1nc(C(F)(F)F)ccc1C(=O)N1CCC1(C)C(=O)NS(=O)(=O)c1ccccc1` (stereo not drawn) it was 25.3% (inactive); in that of `CCN(CC)c1ccc([N+](=O)[O-])cc1C(=O)O`, 9.06% (inactive).
As to `Cc1ccccc1-c1ccc2c(c1)O[C@@H](CN(C)Cc1ccc(C(=O)O)cc1)[C@@H](C)CN([C@H](C)CO)S2(=O)=O`, the max response, negative = inhibition is 17.1% (inactive).
In the case of `Cc1nc(Nc2ccc(S(=O)(=O)N3CCCC3)cc2)c2nnn(Cc3ccccc3)c2n1`, the max response, negative = inhibition is -69.4% (active).
In the case of `O=C(CO/N=C/c1ccccc1O)NNC(=O)c1ccccc1Cl` it was -53.5% (active); in that of `COCCNc1ncnc2c1ncn2[C@H]1CN(Cc2ccc(OC)cc2)C[C@@H](CO)O1`, 6.87% (inactive); in that of `CN(Cc1nc2ccccc2s1)C(=O)c1ccc(F)cc1`, -18.6% (inactive).
As to `CCCCNC(=O)OC1CC2CC1[C@H]1CCCCN1C2=O` (stereo partly drawn), the max response, negative = inhibition is 2.26% (inactive).
The figure for `Cc1cc(C)cc(C(=O)NC(=S)Nc2ccc3[nH]c(=O)[nH]c3c2)c1` is -10.1% (inactive); for `O=C(NCCc1ccccc1)/C(=C\c1ccc([N+](=O)[O-])cc1)NC(=O)c1ccccc1` it is 9% (inactive).
The figure for `CC1(C2CC2)NC(=O)N(CC(=O)N2CCN(c3ccccc3F)CC2)C1=O` (stereo not drawn) is -14.5% (inactive).
On to `CCOCC(=O)Nc1ncc(S(=O)(=O)c2ccc([N+](=O)[O-])cc2)s1`, for which the max response, negative = inhibition is 8.75% (inactive).
In the case of `Cc1cc2cc3c(cc2nc1SCC(=O)Nc1c(C)cccc1C)CCC3`, the max response, negative = inhibition was -74.6% (active).
As for `O=C(NCc1ccc(F)cc1F)[C@@H]1CCCN1C(=O)[C@@H]1CCCN1C(=O)c1cccc(Cl)c1`, the max response, negative = inhibition was -16.8% (inactive).
With `COc1ccc(C(=NN)c2ccc(OC)cc2)cc1`, the max response, negative = inhibition was -10.2% (inactive).
The figure for `N#Cc1ccsc1NC(=O)CN1CCCCC1` is -12% (inactive); for `CCn1c(-c2ccncc2)n[nH]c1=S` it is 0.921% (inactive).
With `COCCNc1nc(N)c([N+](=O)[O-])c(N2CCCCCC2)n1`, the max response, negative = inhibition is 16.7% (inactive).
In the case of `COc1cc(CCN=Cc2ccccc2O)c([N+](=O)[O-])cc1OC` it was 2.41% (inactive).
The figure for `COc1ccc(Cl)cc1NC(=O)NCC1CCN(Cc2ccccc2F)CC1` is -85.7% (active).
`CC1CCCCC1NC(=O)/C(C#N)=C/C=C/c1ccccc1[N+](=O)[O-]` (stereo not drawn): the max response, negative = inhibition was -12.8% (inactive).
The figure for `COc1cccc(CC2(CO)CCN(Cc3cnc(-c4cccc(C)c4)nc3)CC2)c1` is 33.5% (inactive); for `COc1ccc(CNC(=O)C[C@H]2C[C@H](C(=O)N3CCOCC3)[C@@]3(CCC4CCCC4)c4[nH]c5ccc(Cl)cc5c4CCN3C2=O)cc1OC` it is -63% (active).
In the case of `COc1ccc(-c2cc(-c3ccc(N)cc3)nc(N)c2C#N)cc1OC` it was 23.8% (inactive); in that of `CCOC(=O)C(C(=O)c1ccccc1)C(c1ccccc1)c1nccc2ccccc12` (stereo not drawn), -11.4% (inactive).
The figure for `COc1cncc(-c2cnc3sc(NCCc4ccccn4)nn23)c1` is 60.8% (inactive); for `CC(C)c1cc(C(=O)N/N=C/c2ccoc2)c(O)c(C(C)C)c1` it is -60.7% (active); for `CC(=O)c1cc(-c2ccccc2)[nH]c1N1CCCC1` it is 0% (inactive).
`CC1(C)OC(=O)C2=C(C[C@@H](C3CC3)O[C@H]2c2ccc(Cl)cc2)O1`: the max response, negative = inhibition is 49.4% (inactive).
In the case of `CCCCCCN1CCN(C2CN(Cc3cn(CCCCCC)nn3)S(=O)(=O)C2)CC1` (stereo not drawn) it was -13.3% (inactive).
In the case of `Cc1ccc(C(=O)OCC(=O)NCc2ccc3c(c2)OCO3)s1`, the max response, negative = inhibition was 5.99% (inactive).
With `CSc1ccccc1NC(=O)CN(C)CC(=O)Nc1ccc(Cl)cc1[N+](=O)[O-]`, the max response, negative = inhibition was -10.8% (inactive).
As for `Cc1cc(C)n(-c2nnc(N3CCN(c4ccccc4)CC3)nn2)n1`, the max response, negative = inhibition is -8.33% (inactive).
As for `COC(=O)c1ccc2nc(-c3ccc(F)cc3)c(Cc3ccc(C)cc3)n2c1`, the max response, negative = inhibition is 19.7% (inactive).
As for `O=C(NC1CCCCC1)C(c1cc2ccccc2o1)n1c(=O)c(-c2ccco2)nc2ccccc21` (stereo not drawn), the max response, negative = inhibition is -5.65% (inactive).
`O=C(NCc1ccc2c(c1)OCO2)c1sccc1Br`: the max response, negative = inhibition is 10.4% (inactive).
For `CCCCCCN1CCN(C2CN(Cc3cn(Cc4ccc(F)cc4)nn3)S(=O)(=O)C2)CC1` (stereo not drawn), the max response, negative = inhibition is 3.43% (inactive).
The figure for `CC(=O)C1=CCC(c2ccccc2)N(S(=O)(=O)c2ccc(C)cc2)C1` (stereo not drawn) is 0% (inactive); for `COc1ccc([C@H]2CC(=O)C=C(c3ccc(C)cc3)C2)cc1` it is -60.5% (active).
For the molecule `CC(=O)N1Cc2cc(C(=O)NCc3cccc(F)c3)nc(-c3cccc(C4=CCCC4)c3)c2[C@H]1CCO`, the max response, negative = inhibition was 4.11% (inactive).
Turning to `CCSc1ncnc2c(C#N)c3n(c12)CCCCC3`, the max response, negative = inhibition is -10.2% (inactive).
As for `Cc1ccc(CN2CCN(c3ccccc3Cl)CC2)o1`, the max response, negative = inhibition is -75.6% (active).

The record behind these values is PubChem BioAssay AID652054 (National Center for Advancing Translational Sciences (NCATS), 2013).
